# According to the supplement of paper PMC3334620:
# Whole data set: some 33,000 sequences, median “E-score (-0.5 to 0.5)” near -0.011, cut for the highest 2% near 0.28. The sample as a whole holds a higher share of the highest values than the screen did.
# Molecular target: T1, Gcr1 (UniProt P07261)
# T1 sequence: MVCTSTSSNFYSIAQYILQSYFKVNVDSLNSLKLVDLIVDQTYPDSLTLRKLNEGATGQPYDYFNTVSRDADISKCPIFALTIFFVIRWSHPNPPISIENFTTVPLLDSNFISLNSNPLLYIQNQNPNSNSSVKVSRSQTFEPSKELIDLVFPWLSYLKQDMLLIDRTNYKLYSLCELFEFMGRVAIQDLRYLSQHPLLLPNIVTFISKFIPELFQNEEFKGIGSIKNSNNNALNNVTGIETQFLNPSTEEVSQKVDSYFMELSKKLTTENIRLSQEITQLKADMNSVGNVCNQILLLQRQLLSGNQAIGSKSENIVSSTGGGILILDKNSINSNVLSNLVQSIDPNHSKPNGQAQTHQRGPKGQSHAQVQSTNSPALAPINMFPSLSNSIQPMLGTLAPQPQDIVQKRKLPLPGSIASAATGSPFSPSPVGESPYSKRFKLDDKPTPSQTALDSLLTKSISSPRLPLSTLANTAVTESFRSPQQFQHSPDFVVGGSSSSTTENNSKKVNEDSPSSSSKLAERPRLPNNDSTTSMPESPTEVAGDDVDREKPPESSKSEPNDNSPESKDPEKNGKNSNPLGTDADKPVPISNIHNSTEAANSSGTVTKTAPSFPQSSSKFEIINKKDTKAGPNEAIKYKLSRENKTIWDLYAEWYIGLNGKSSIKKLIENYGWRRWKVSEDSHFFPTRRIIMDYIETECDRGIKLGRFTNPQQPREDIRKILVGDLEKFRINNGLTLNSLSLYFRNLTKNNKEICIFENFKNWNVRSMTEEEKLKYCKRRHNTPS
# Assay: PBM E-score (8-mer binding enrichment) (E-score (-0.5 to 0.5)); higher = stronger / more preferred TF binding
# Details: protein concentration: 100 nM; construct: GST-full length
# How it was run: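 The E-score, a modified Wilcoxon-Mann-Whitney statistic, was computed by the Universal PBM Analysis Suite for every ungapped eight-base word pooled with its reverse complement. Scans behind it were normalised with masliner after bound GST-tagged yeast transcription factors were detected with fluorescent anti-GST. The proteins, at about 100-200 nM, had been applied to universal all-10-mer Agilent arrays made double-stranded by primer extension.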
row,Sequence,PBM E-score
1,ATTGGGGC,0.124
2,GCGTCTCA,0.146
3,ACAGAAAA,-0.076
4,CCACTATA,0.276
5,ATTCCAAG,0.196
6,CAAGGAAC,0.0885
7,CAGAAGCG,0.223
8,CTTGGTTC,0.149
9,AATGGTGC,0.208
10,CTATCGCC,-0.00847
11,GCTGCCAC,0.301
12,GAAAACGC,-0.167
13,CGGAAGTC,-0.00248
14,AAAGGGTT,-0.0414
15,TATTGGGA,-0.02
16,CTGGCTTA,-0.159
17,CCACTTGA,0.138
18,AGGTTGCG,0.136
19,CGACGTCC,0.0613
20,CGACATTA,0.306
21,GTCATTAA,0.0346
22,GAAGCCCC,0.381
23,CCCCGTTC,-0.082
24,AGTGGTAA,-0.099

row,Sequence,PBM E-score
1,ACACGCCA,-0.163
2,CCATCCCC,0.0989
3,CCATCCGG,-0.0299
4,CCGGAACA,-0.0359
5,ACGGCTCA,-0.123
6,CCAGGCCG,-0.117
7,GCACCCAA,0.303
8,CAACCGGA,0.206
9,ATACCAAC,-0.00844
10,ATAGACGC,0.377
11,AAGCAAAA,-0.075
12,ATTTTACG,0.337
13,CCACAAAC,0.19
14,ACTATTTA,0.293
15,GTACTTTA,0.107
16,CAAAATTC,0.306
17,GATTGGAA,0.258
18,AGGCACCA,0.136
19,AACCGGAA,0.2
20,GTGTTCCA,0.112
21,CCAGCTGG,0.157
22,ATTAGCTG,0.107
23,CGTCCAAG,-0.0458
24,AACATCCC,-0.109

row,Sequence,PBM E-score
1,CTGTTGAA,0.0369
2,GGATCAAC,-0.00409
3,CGCGCCGA,0.0709
4,GTCGGCAA,0.0614
5,AGGGCGCA,-0.0301
6,ATACCTTG,-0.108
7,ACACAATA,0.0111
8,CGGGTTCA,-0.204
9,CAGAAGCA,0.0126
10,GAGGACAC,-0.225
11,GAGCAATA,0.0781
12,AGGACGCA,0.0414
13,CAGGCTTC,0.213
14,GACTGTCA,-0.154
15,GGATTCCC,0.418
16,ACACTGGA,0.264
17,CGCGGGGA,0.0382
18,AACTCGGA,0.0328
19,AACACCCA,-0.0911
20,CCCGAATA,0.334
21,GAACCCCA,0.344
22,TGCTGCCA,-0.0494
23,CCCCAGAC,0.0344
24,ATTGGAAG,0.363

row,Sequence,PBM E-score
1,CGAGTGCC,-0.132
2,GGATATCC,-0.206
3,CAGAAGAA,0.212
4,AGGGATCC,0.286
5,GATGCTAA,0.372
6,CTTCTATA,0.187
7,AGCAGCAA,0.0994
8,AGGGCTCC,0.143
9,GAAGACGC,0.304
10,GCAACCAC,0.267
11,AGATCGAT,-0.137
12,GGATGCTA,0.44
13,ATTAGGCG,0.309
14,ATCCTGAA,0.31
15,GAATCCAA,0.309
16,GATGCGGA,0.033
17,ACCCTCCG,-0.333
18,ACAGGAAA,0.125
19,CGGTTGGA,0.0351
20,AGATTCCC,0.265
21,ATTACTGG,0.362
22,CGGAAGAA,-0.0973
